PPARg SRC-1 ag: agonists of human PPARgamma SRC-1 coactivator recruitment; P37231; PPARgamma-SRC-1 coactivator recruitment biochemical assay; activation, % at 8 µM; actives 0.41% (n = 200,000); in the data active means activation above about 19%;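 further: 0% = DMSO and 100% = reference agonist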
PPARg SRC3 recr: promotes SRC-3 coactivator recruitment by human PPARgamma | P37231 | biochemical PPARgamma/SRC-3 coactivator recruitment assay | activation, % at 8 µM | actives 0.26% (n = 200,000) | AID 731; in the data active means activation above about 23%;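 further: 0% = DMSO and 100% = reference agonist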
SRC3 TRFRET art: flags TR-FRET format artefacts in PPARgamma SRC-3 recruitment agonist screen. TR-FRET artefact counter-screen, PPARgamma/SRC-3 format; stronger effect = higher value. TR-FRET ratio at 8 µM. actives 0.39% (n = 99,000). AID 1048
PPARg SRC2 recr: agonists of SRC-2 recruitment by human PPARgamma. PPARgamma LBD-SRC-2 recruitment, biochemical. activation, % at 8 µM. P37231. actives 0.34% (n = 200,000). AID 1032; in the data active means activation above about 22%;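 further: 0% = vehicle and 100% = reference agonist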
SRC1 TRFRET art: TR-FRET artefact, counter-screen to PPARgamma/SRC-1 agonist assay; TR-FRET ratio at 8 µM; actives 0.34% (n = 99,000); TR-FRET detection artefact counter-screen, emission ratio; stronger effect = higher value; in the data active means TR-FRET ratio above about 2300
TR-FRET SRC-2 ct: counter-screen for PPARgamma SRC-2 recruitment agonists: TR-FRET artefact. stronger effect = higher value. TR-FRET ratio at 8 µM. actives 0.4% (n = 200,000)
PPARg SRC2 ag: human PPARgamma SRC-2 recruitment agonism, confirmation; shares compounds with PPARg SRC3 recr; activation, % at 8 µM; actives 52% (n = 790); biochemical SRC-2 recruitment by PPARgamma; in the data active means activation above about 22%;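 further: 0% = vehicle alone and 100% = reference agonist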
PPARg SRC1 conf: confirmation of agonists of SRC-1 recruitment by human PPARgamma; actives 43% (n = 790); shares compounds with PPARg SRC3 recr; PPARgamma–SRC-1 coactivator recruitment biochemical assay; activation, % at 8 µM; in the data active means activation above about 20%;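 further: 0% = vehicle wells and 100% = reference agonist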
PPARg SRC3 conf: human PPARgamma SRC-3 recruitment agonism, confirmation; shares compounds with PPARg SRC3 recr; biochemical PPARgamma-SRC-3 coactivator recruitment, agonist mode; activation, % at 8 µM; actives 29% (n = 790); AID 1301; in the data active means activation above about 24%;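 further: 0% = vehicle wells and 100% = reference agonist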
Target sequence (P37231 whole entry, looked up): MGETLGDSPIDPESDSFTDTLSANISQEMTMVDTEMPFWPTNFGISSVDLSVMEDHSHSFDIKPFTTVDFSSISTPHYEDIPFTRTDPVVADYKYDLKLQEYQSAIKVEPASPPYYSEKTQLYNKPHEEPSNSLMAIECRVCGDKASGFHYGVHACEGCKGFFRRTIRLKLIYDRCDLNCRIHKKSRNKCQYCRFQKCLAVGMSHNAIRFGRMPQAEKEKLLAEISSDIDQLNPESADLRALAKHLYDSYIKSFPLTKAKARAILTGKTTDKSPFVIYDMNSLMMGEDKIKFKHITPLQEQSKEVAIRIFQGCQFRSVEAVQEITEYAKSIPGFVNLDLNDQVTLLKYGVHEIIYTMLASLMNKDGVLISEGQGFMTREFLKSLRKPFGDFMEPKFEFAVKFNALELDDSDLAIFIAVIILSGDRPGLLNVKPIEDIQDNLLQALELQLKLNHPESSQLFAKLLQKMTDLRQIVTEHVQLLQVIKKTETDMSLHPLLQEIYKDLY
Target sequence (Q9Y6Q9 whole entry, looked up): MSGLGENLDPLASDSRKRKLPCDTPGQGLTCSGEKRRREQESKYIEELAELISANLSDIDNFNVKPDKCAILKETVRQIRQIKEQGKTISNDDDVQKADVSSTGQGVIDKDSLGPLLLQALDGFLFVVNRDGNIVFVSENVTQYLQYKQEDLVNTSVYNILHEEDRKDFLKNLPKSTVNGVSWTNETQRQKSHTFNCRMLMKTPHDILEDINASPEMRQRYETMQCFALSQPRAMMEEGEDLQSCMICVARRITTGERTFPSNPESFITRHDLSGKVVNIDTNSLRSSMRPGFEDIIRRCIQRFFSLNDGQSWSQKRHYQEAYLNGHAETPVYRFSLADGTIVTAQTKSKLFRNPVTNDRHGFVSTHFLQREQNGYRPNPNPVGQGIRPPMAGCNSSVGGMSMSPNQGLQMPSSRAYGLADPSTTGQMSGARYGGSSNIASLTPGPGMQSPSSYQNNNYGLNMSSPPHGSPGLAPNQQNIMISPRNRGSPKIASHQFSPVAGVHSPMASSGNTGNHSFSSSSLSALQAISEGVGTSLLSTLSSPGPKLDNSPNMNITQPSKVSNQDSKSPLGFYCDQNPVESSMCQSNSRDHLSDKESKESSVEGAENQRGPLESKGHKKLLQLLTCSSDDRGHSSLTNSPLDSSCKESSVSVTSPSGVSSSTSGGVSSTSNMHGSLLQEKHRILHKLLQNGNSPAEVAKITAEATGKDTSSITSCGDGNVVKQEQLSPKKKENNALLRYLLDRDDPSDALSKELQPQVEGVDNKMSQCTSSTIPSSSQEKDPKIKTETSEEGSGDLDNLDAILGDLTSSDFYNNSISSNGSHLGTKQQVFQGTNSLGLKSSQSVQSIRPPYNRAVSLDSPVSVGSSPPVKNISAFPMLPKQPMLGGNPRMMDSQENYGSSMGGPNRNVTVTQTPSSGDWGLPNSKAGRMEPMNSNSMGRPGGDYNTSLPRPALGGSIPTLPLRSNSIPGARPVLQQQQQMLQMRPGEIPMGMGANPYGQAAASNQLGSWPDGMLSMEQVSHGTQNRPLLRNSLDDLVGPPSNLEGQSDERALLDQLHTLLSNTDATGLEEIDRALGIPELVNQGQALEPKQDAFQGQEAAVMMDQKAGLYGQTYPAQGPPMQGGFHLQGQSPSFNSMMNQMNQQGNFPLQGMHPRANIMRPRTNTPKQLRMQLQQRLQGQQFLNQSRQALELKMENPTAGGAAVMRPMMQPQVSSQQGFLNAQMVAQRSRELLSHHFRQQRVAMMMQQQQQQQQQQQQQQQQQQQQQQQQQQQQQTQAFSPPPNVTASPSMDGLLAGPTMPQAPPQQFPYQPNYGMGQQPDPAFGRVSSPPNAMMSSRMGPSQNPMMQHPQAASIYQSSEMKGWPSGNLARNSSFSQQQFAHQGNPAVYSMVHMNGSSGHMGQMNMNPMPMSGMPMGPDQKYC
Active calls of the source: *; · = no result given. Shown are actives, neighbours in structure and some others; about 0.84% of the full set was active somewhere. Unless noted, no stated cut-off is given here; in the data, active means TR-FRET ratio above about 2000; inactive means the rest.

SMILES	PPARg SRC-1 ag	PPARg SRC3 recr	SRC3 TRFRET art	PPARg SRC2 recr	SRC1 TRFRET art	TR-FRET SRC-2 ct	PPARg SRC2 ag	PPARg SRC1 conf	PPARg SRC3 conf
O=C(COc1c(F)c(F)c(C(F)(F)F)c(F)c1F)Nc1ccc(N2CCOCC2)c(Cl)c1	6	10	·	3	·	1662	·	·	·
O=c1c2cnn(-c3ccccc3)c2nc(-c2ccco2)n1-c1ccccc1	-1	6	·	10	·	1611	·	·	·
O=C(Nc1nc(-c2ccncc2)cs1)c1ccc(S(=O)(=O)N2CCOCC2)cc1	5	6	·	-3	·	1646	·	·	·
Cc1ccc(NS(=O)(=O)c2cc(C(=O)NCCSc3ccc(C)cc3)ccc2C)cc1	20*	10	·	21	·	1621	9	14	17
CSc1cnn(Cc2ccccc2)c(=O)c1SCc1ccccc1	17	24*	1803	30*	2367*	1771	85*	61*	57*
CC(C)Oc1ccc(C(CC(=O)O)NC(=O)c2cccs2)cc1 (stereo not drawn)	2	6	·	7	·	1672	·	·	·
COc1ccc(-c2nc(-c3cccs3)c(-c3cccs3)[nH]2)cc1O	63*	90*	·	89*	·	3397*	56*	44*	40*
O=S(=O)(c1cccc(-c2cn3cccnc3n2)c1)N1CCOCC1	1	2	1790	12	1702	1801	·	·	·
O=C1NN(c2ccccc2)C(=O)/C1=C/c1ccc(Sc2cccc3ccccc23)o1	30*	18	2511*	39*	2739*	2448*	25*	19	19
COC(=O)Cn1c(=NC(=O)CSCC(=O)NC2CCCCC2)sc2cc(OC)ccc21	3	8	·	4	·	1468	·	·	·
C=CCn1c(=S)[nH]c2scc(-c3ccc(C)o3)c2c1=O	25*	24*	2146*	15	2448*	2125*	21	15	16
COc1ccc(-c2cn3c(C)c(C(=O)Nc4cc(NC(C)=O)ccc4OC)sc3n2)cc1	23*	47*	·	39*	·	2510*	41*	34*	25*
CCn1c(C)nc2cc(S(=O)(=O)N3CCCC3)ccc21	1	-10	·	24*	·	1843	-2	2	2
Clc1ccc2nc(CSc3nc4ccccc4o3)cn2c1	-4	-7	·	2	·	1548	·	·	·
N#Cc1c(-c2ccco2)nc(SCc2ccc(F)cc2)[nH]c1=O	20*	39*	·	45*	·	2187*	24*	15	16
CC(C)(C)c1cc[n+](/C(C(=S)Nc2ccccc2F)=C(/[O-])c2ccc3c(c2)OCCO3)cc1	7	3	1459	6	1902	1596	·	·	·
COc1ccc([N+](=O)[O-])cc1NC(=O)c1ccc(Br)s1	22*	13	2129*	17	2669*	2056*	20	13	6
CCC(=O)n1nc(-c2cccnc2)nc1NCc1ccccc1	9	7	1573	7	1793	1650	·	·	·
COc1cc2c(cc1NC(=O)CSc1nnc(Cc3cccs3)n1C)oc1ccccc12	5	-11	·	2	·	1490	·	·	·
O=C(NCc1cccs1)C1CCN(c2ccc(S(=O)(=O)N3CCOCC3)cc2Cl)CC1	8	11	·	4	·	1525	·	·	·
NC(=S)Cc1nc(-c2ccccc2)cs1	4	8	1649	2	1967	1562	·	·	·
O=C(Nc1ccc2oc(-c3ccncc3)nc2c1)c1ccccc1F	49*	39*	·	47*	·	1409	2	0	1
C#CCn1cc(/C=N/Nc2nc3ccccc3[nH]2)c2ccccc21	15	13	1807	30*	2389*	1820	7	11	8
Cc1cc2nc(-c3ccc(SCc4ccccc4C#N)nc3)[nH]c2cc1C	36*	46*	·	59*	·	2284*	32*	20*	20
Oc1ccccc1CNc1ccc2c(c1)OCCO2	21*	7	1582	12	2053	1679	5	3	3
SMILES	PPARg SRC-1 ag	PPARg SRC3 recr	SRC3 TRFRET art	PPARg SRC2 recr	SRC1 TRFRET art	TR-FRET SRC-2 ct	PPARg SRC2 ag	PPARg SRC1 conf	PPARg SRC3 conf
CN(C)c1ccc(N=C/C=C2/N(C)c3ccccc3C2(C)C)cc1	28*	17	2085*	32*	2167	2099*	13	12	8
CCOC(=O)c1c(NC(=O)Cc2cccs2)sc(C(=O)NC2CCCCC2)c1C	8	4	·	3	·	1698	·	·	·
c1ccc(-c2nnsc2-c2nc3ccccc3[nH]2)cc1	21*	13	1662	17	2080	1693	40*	34*	22
COc1cccc(-c2nnc(-c3ccco3)o2)c1	0	0	1726	0	1641	1449	·	·	·
NC(N)=NNC(=O)c1ccccc1Cl	2	-1	1550	-1	1628	1478	·	·	·
CS(=O)(=O)c1sc2nc(-c3cccs3)cc(-c3ccccc3)c2c1N	22*	25	·	30*	·	2002*	28*	22*	21
CCOc1cccc2cc(C(=O)Nc3ccccc3-c3ccccc3)c(=O)oc12	-4	1	1345	-9	1745	1460	·	·	·
C=CCOc1c(Cl)cc(CNc2ccc(N(C)C)cc2)cc1OC	60*	120*	·	103*	·	2956*	9	9	6
N#C/C(=C\c1ccc(N2CCOCC2)c([N+](=O)[O-])c1)c1nc2ccccc2[nH]1	-5	0	1599	-1	1558	1476	·	·	·
COc1ccc(N=Cc2sc(O)c3ccccc23)cc1	22*	26*	·	28*	·	1635	8	9	6
NNc1nc2cccnc2n(CCNc2ncc(C(F)(F)F)cc2Cl)c1=O	-6	2	1447	1	1823	1488	·	·	·
O=C(O)c1ccccc1S(=O)(=O)c1ccccc1CO	-2	5	·	-3	·	1545	·	·	·
CCSc1cnn(-c2ccccc2)c(=O)c1SCC	68*	123*	·	96*	·	3615*	65*	41*	47*
Cc1nc(SCc2nc3ccccc3[nH]2)c2oc3ccccc3c2n1	3	-10	·	3	·	1383	·	·	·
CC1=NNC(=O)C1CCC(=O)N/N=C(\C)c1ccccc1 (stereo not drawn)	0	2	1476	-1	1740	1390	·	·	·
COc1ccc(S(=O)(=O)Nc2nccs2)cc1OC	1	1	1568	7	1720	1549	·	·	·
COc1cc(-c2nc3ccccc3s2)ccc1O	23*	31*	·	30*	·	2089*	30*	33*	23

Source: PubChem (The Scripps Research Institute Molecular Screening Center)
